EWS-Fli inh = EWS/Fli-driven NR0B1 reporter inhibitors, primary screen, A673 cells, NR0B1 luciferase, luminescence, MLPCN library | inhibition, % at 12.6 µM | 350,000 tested, 0.67% active | viability-normalised | AID 651661, 2012;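 active = mean inhibition of at least 50% after viability correction, with every replicate also passing that limit; inconclusive = mean reaches 50% but only one of two replicates passes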;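 also: firefly luciferase signal divided by Alamar Blue viability fluorescence both relative to DMSO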
LGR2 inh = inhibitors of bursicon-induced LGR2 CRE-luciferase signal, primary screen, cell-based, HEK293, CRE-luciferase reporter, bursicon stimulation; inhibition, % at 9.99 µM; Drosophila bursicon receptor LGR2 (rickets); bursicon-stimulated, 4 h; 380,000 tested, 0.35% active; AID 720647, 2013;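 active = drop in luminescence signal, shown as inhibition above about 50% in the replicate tests, limit read from the data, passing the limit was not always enough; inconclusive = probably only some replicates passing the limit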;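 also: agonist challenge used bursicon conditioned medium at about half maximal strength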
Shn3 inh set2 = reduction of Shn3 3'UTR firefly luciferase signal, primary screen, Schnurri-3 inhibitor project, cell-based, Clone20 osteoblasts, set 2; Clone20 osteoblast Shn3 3'UTR firefly luciferase, 24 h; inhibition, % at 12.5 µM; 360,000 tested, 0.52% active; AID 588674, 2011;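 active = mean inhibition of at least 75% with every replicate also reaching 75%; inconclusive = mean inhibition at least 75% but some replicate below; inactive = mean inhibition below 75%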
PAX8 reporter = inhibitors of PAX8-driven TPO luciferase reporter, primary screen, RMG-I cells, single concentration; SteadyGlo, 24 h; inhibition, % at 12.6 µM; 360,000 tested, 1.2% active; AID 652154, 2013;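 active = mean replicate inhibition at least 60% with every replicate also reaching 60%; inconclusive = only one of the two criteria is met; inactive = mean below 60% and not all replicates reaching 60%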;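 also: luciferase light reporting Pax8 driven TPO promoter activity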
CF NFkB block = inhibitors of PAF-induced NF-kB signaling, primary screen, cell-based, GFP fluorescence, uHTS; inhibition, % at 5 µM; 360,000 tested, 0.86% active; AID 588850, 2011; KKLEB NF-kB-GFP reporter, GFP fluorescence overnight;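 active = at least 50% inhibition at 5 µM, scaled per plate between neutral and stimulator controls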;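 also: PAF is a Pseudomonas aeruginosa culture filtrate used as stimulus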
KKLEB tox = cytotoxicity in KKLEB CF airway cells, primary screen, cytotoxicity control for CF NF-kB inhibitor project, cell-based, uHTS, fluorescence assay plates | 360,000 tested, 0.36% active | AID 602141, 2011 | KKLEB CF airway cells viability, ATPlite luminescence, overnight; hits give low values; cells stimulated with P. aeruginosa culture filtrate | activity change (cytotoxicity), % at 5 µM;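 active = corrected activity change at or below -50% at 5 µM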
Large screens that a line does not name were inactive. The list is not random: actives were taken first. Their share in the collection is about 2%.

COC(=O)c1c[nH]c2c1-c1cc(C(=O)OCc3ccccc3)n(S(=O)(=O)c3ccc(C)cc3)c1C(=O)C2=O	CF NFkB block 86
CC1(C)CC(Nc2ccc(Nc3ccccc3)cc2)CC(C)(C)N1	PAX8 reporter 69
O=C(NC1CCCCC1)N[C@@H]1CC[C@H](CC(=O)N2CCOCC2)O[C@H]1CO	none (no result: Shn3 inh set2, CF NFkB block, KKLEB tox)
O=C(N/N=C/c1ccc[nH]1)c1ccc(O)cc1	none
CC(C)C[C@H](NC(=O)c1[nH]cnc1C(=O)N[C@@H](Cc1ccccc1)C(=O)OC(C)(C)C)C(=O)OCc1ccccc1	none
COCC(=O)Nc1ccc2c(c1)[C@H]1C[C@@H](CC(=O)NC3CCCCC3)O[C@@H](CO)[C@H]1O2	none (no result: Shn3 inh set2, CF NFkB block, KKLEB tox)
COc1ccc(NC(=O)N(C)C[C@H]2OCCCC[C@H](C)Oc3ccc(NC(=O)c4ccccc4)cc3C(=O)N([C@H](C)CO)C[C@H]2C)cc1	none (no result: Shn3 inh set2, PAX8 reporter, CF NFkB block, KKLEB tox)
O=C(O)c1cccc(Nc2ccnc(Nc3cccc(C(=O)O)c3)n2)c1	EWS-Fli inh 63.2, LGR2 inh 89.9
COC(=O)C1=C(C)N(Cc2ccccc2)C(=NCCc2c[nH]c3ccccc23)N[C@H]1c1cccc(F)c1	EWS-Fli inh inconclusive, Shn3 inh set2 97.5
C[C@@H]1CN([C@@H](C)CO)C(=O)Cc2cc(NC(=O)Nc3ccc(F)cc3)ccc2O[C@H]1CN(C)CC1CCCCC1	PAX8 reporter 82.1 (no result: Shn3 inh set2, CF NFkB block, KKLEB tox)
COc1ccccc1NC(=S)N(CCCN(C)C)Cc1cc2cc3c(cc2[nH]c1=O)OCO3	none (no result: LGR2 inh)
COc1cccc(-c2ccc3c(c2)[C@@H]2[C@@H](CCN2S(=O)(=O)c2ccccc2OC)[C@H](CO)N3C)c1	PAX8 reporter 84 (no result: Shn3 inh set2, CF NFkB block, KKLEB tox)
CCOc1ccc(C(=O)C(CN2CCOCC2)c2ccccc2)cc1 (stereo unspecified)	PAX8 reporter 97 (no result: EWS-Fli inh)
COc1ccc(Nc2cc(C)nc(NCc3ccccc3)n2)cc1	Shn3 inh set2 89
C[C@@H]1CCCCO[C@H](CN(C)C(=O)C2CCCCC2)[C@@H](C)CN([C@H](C)CO)C(=O)c2cc(NS(=O)(=O)c3ccc(Cl)cc3)ccc2O1	none (no result: Shn3 inh set2, CF NFkB block, KKLEB tox)
Cc1ccc(S(=O)c2snnc2C)cc1 (stereo unspecified)	none
CCCCOc1ccc(C(=O)CCN2CCOCC2)cc1	PAX8 reporter 69
Oc1c(CN2CCCCC2)cc(Br)c2cccnc12	none (no result: EWS-Fli inh, LGR2 inh, PAX8 reporter)
C[C@@H]1CCCCO[C@H](CN(C)CC2CC2)[C@H](C)CN([C@@H](C)CO)C(=O)c2cc(NS(C)(=O)=O)ccc2O1	none (no result: EWS-Fli inh, Shn3 inh set2, CF NFkB block, KKLEB tox)
Cc1ccc2c(CC(=O)OCC(=O)Nc3ccc(Cl)cn3)coc2c1	PAX8 reporter 119
CC(=O)c1c(C)[nH]c(C(=O)OCC(=O)Nc2ccc(Cl)cc2[N+](=O)[O-])c1C	Shn3 inh set2 92
N#C/C(=C\C=C\c1ccccc1[N+](=O)[O-])C(=O)NCc1ccccc1	PAX8 reporter 65
COc1cc(NC(=O)C2=C(N3CCOCC3)/C(=C\c3ccc(Cl)cc3Cl)CC2)cc(OC)c1OC	KKLEB tox -65
CC(C)(C)OC(=O)NCCCC[C@H](NC(=O)c1nc[nH]c1C(=O)NC(c1ccccc1)c1ccccc1)C(=O)OC(C)(C)C	PAX8 reporter 80
O=C(C[C@@H]1CC[C@H]2NC[C@@H](O)COC[C@@H]2O1)NCCc1ccccc1	none (no result: Shn3 inh set2, CF NFkB block, KKLEB tox)
O=C(Oc1c(CN2CCOCC2)cc(Cl)c2cccnc12)c1ccccc1	none
COC(=O)c1cccc(NC(=O)c2cc3ccccc3o2)c1	EWS-Fli inh 84 (no result: LGR2 inh)
C[C@H](CO)N1C[C@H](C)[C@@H](CN(C)S(=O)(=O)c2ccc(Cl)cc2)OCCCC[C@H](C)Oc2ccc(NS(=O)(=O)c3ccc(Cl)cc3)cc2C1=O	PAX8 reporter 86.8 (no result: Shn3 inh set2, CF NFkB block, KKLEB tox)
Cc1ccc(C)c(S(=O)(=O)N2CCCCC2CCNC(=O)C(=O)NC2CCCC2)c1 (stereo unspecified)	none
CN1CCN(C(=O)C[C@H]2CC[C@H](NC(=O)c3ccc4c(c3)OCO4)[C@H](CO)O2)CC1	none (no result: Shn3 inh set2, CF NFkB block, KKLEB tox)
COCC(=O)N1[C@H](CO)[C@@H](c2ccccc2)[C@@H]1C#N	none (no result: Shn3 inh set2, CF NFkB block, KKLEB tox)
COc1cccc(-c2ccc3c(c2)[C@@H]2[C@@H](CCN2S(=O)(=O)c2ccccc2C)[C@H](CO)N3C)c1	PAX8 reporter 82 (no result: Shn3 inh set2, CF NFkB block, KKLEB tox)
O=C(Nc1ccc(F)cc1)N[C@H]1CC[C@H](CCNC(=O)c2cc(Cl)cc(Cl)c2)O[C@H]1CO	PAX8 reporter 86.9 (no result: Shn3 inh set2, CF NFkB block, KKLEB tox)
O=C(N[C@H]1CC[C@@H](CCn2cc(Cc3ccccc3)nn2)O[C@H]1CO)c1ccccn1	none (no result: Shn3 inh set2, CF NFkB block, KKLEB tox)
C[C@@H]1CCCCO[C@H](CN(C)C(=O)Nc2cccc3ccccc23)[C@H](C)CN([C@H](C)CO)C(=O)c2cc(NC(=O)Cc3ccccc3)ccc2O1	none (no result: Shn3 inh set2, CF NFkB block, KKLEB tox)
COc1cccc(-c2ccc(C3[C@H]4CNC[C@@H]3N4Cc3cc(F)ccc3F)cc2)c1 (stereo partly specified)	none (no result: Shn3 inh set2, PAX8 reporter, CF NFkB block, KKLEB tox)
CCOc1ccc2c(c1)C(C)=CC(C)(C)N2S(=O)(=O)c1ccc(C)cc1	PAX8 reporter 82.1, CF NFkB block 60.9
C[C@@H]1CN([C@@H](C)CO)C(=O)c2cc(NC(=O)Cc3ccccc3)ccc2O[C@@H](C)CCCCO[C@@H]1CN(C)Cc1ccc(C(F)(F)F)cc1	PAX8 reporter 97 (no result: Shn3 inh set2, CF NFkB block, KKLEB tox)
C[C@@H]1CN([C@H](C)CO)C(=O)c2cc(NS(=O)(=O)c3ccc(Cl)cc3)ccc2O[C@@H](C)CCCCO[C@@H]1CN(C)S(=O)(=O)c1cccs1	none (no result: Shn3 inh set2, CF NFkB block, KKLEB tox)
Cc1ccccc1CN1C(=O)c2ccccc2C1c1nnnn1-c1ccc2c(c1)OCCO2 (stereo unspecified)	EWS-Fli inh 61 (no result: Shn3 inh set2, CF NFkB block, KKLEB tox)
CCN1C(=O)N[C@H]2C[C@H](C(=O)N3CCCC3)[C@H](C)[C@H](c3ccccc3)C[C@H]21	none (no result: Shn3 inh set2, CF NFkB block, KKLEB tox)
CNC[C@@H]1OCCCC[C@@H](C)Oc2ccc(NS(=O)(=O)c3ccc(Cl)cc3)cc2C(=O)N([C@H](C)CO)C[C@@H]1C	none (no result: Shn3 inh set2, CF NFkB block, KKLEB tox)
Cc1cccc(-c2ccc([C@H]3[C@H](CO)N4CCCCN(S(=O)(=O)c5cccc(C)c5)C[C@@H]34)cc2)c1	PAX8 reporter inconclusive (no result: Shn3 inh set2, CF NFkB block, KKLEB tox)
CN(C)c1ccc(C2NC(=O)c3ccccc3N2)cc1 (stereo unspecified)	LGR2 inh 54
C[C@@H]1CN([C@@H](C)CO)C(=O)c2cccc(NC(=O)C3CC3)c2O[C@H]1CN(C)S(=O)(=O)c1cn(C)cn1	none (no result: Shn3 inh set2, CF NFkB block, KKLEB tox)
